# Reference: the supplement of paper PMC12282887
# ± gives the standard deviation of the averaged measurements.
# Tests used:
# Assay in all cases: promoter activity interaction Z-score (Lux/OD deviation from empty-vector control); higher = stronger promoter induction by the compound
# [1] = tested on: E. coli BW25113 acrABp lux reporter
# How it was run: (§1)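 E. coli BW25113, as wild type or one of three single-gene deletion strains, carried low-copy luxCDABE promoter reporters and grew in 40 µl LB Lennox in 384-well plates at 37°C, with OD600 and luminescence read every 30 min for 12 h. Each compound was run at four 1:2 dilutions in biological duplicates, integration spanned 0–8 h for wild type and 1–9 h for deletion strains, and wells under 10% of the median growth value were dropped. The score is the Z-transformed residual of growth-normalised luminescence fitted against a control.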
# [2] = tested on: E. coli BW25113 micFp lux reporter
# How it was run: as §1
# [3] = tested on: E. coli BW25113 ompFp lux reporter
# How it was run: as §1
# [4] = 17 µg/ml, genetic background: wild type
# [5] = 17 µg/ml, genetic background: ΔmarA
# [6] = 17 µg/ml, genetic background: Δrob
# [7] = 17 µg/ml, genetic background: ΔsoxS
# [8] = 34 µg/ml, genetic background: wild type
# [9] = 34 µg/ml, genetic background: ΔmarA
# [10] = 34 µg/ml, genetic background: Δrob
# [11] = 34 µg/ml, genetic background: ΔsoxS
# [12] = 68.1 µg/ml, genetic background: wild type
# [13] = 68.1 µg/ml, genetic background: ΔmarA
# [14] = 68.1 µg/ml, genetic background: Δrob
# [15] = 68.1 µg/ml, genetic background: ΔsoxS
# [16] = 136.2 µg/ml, genetic background: wild type
# [17] = 136.2 µg/ml, genetic background: ΔmarA
# [18] = 136.2 µg/ml, genetic background: Δrob
# [19] = 136.2 µg/ml, genetic background: ΔsoxS
smiles,measurement,setting,value
C[C@]12CC[C@@H]3c4ccc(O)cc4CC[C@H]3[C@@H]1CC[C@@H]2O [Estradiol],promoter activity interaction Z-score,[1]; [4],0.298 ± 0.0088
same,promoter activity interaction Z-score,[1]; [5],-0.217 ± 0.5
same,promoter activity interaction Z-score,[1]; [6],-0.138 ± 0.15
same,promoter activity interaction Z-score,[1]; [7],-0.335 ± 0.57
same,promoter activity interaction Z-score,[1]; [8],0.101 ± 0.01
same,promoter activity interaction Z-score,[1]; [9],0.101 ± 1.4
same,promoter activity interaction Z-score,[1]; [10],-0.0321 ± 0.063
same,promoter activity interaction Z-score,[1]; [11],-0.0568 ± 0.0019
same,promoter activity interaction Z-score,[1]; [12],-0.0194 ± 0.39
same,promoter activity interaction Z-score,[1]; [13],1.6 ± 0.16
same,promoter activity interaction Z-score,[1]; [14],-0.247 ± 0.35
same,promoter activity interaction Z-score,[1]; [15],-0.0269 ± 0.066
same,promoter activity interaction Z-score,[1]; [16],0.225 ± 0.041
same,promoter activity interaction Z-score,[1]; [17],-0.22 ± 0.31
same,promoter activity interaction Z-score,[1]; [18],-0.28 ± 0.4
same,promoter activity interaction Z-score,[1]; [19],0.453 ± 0.73
same,promoter activity interaction Z-score,[2]; [4],0.105 ± 0.31
same,promoter activity interaction Z-score,[2]; [5],-0.0854 ± 0.0072
same,promoter activity interaction Z-score,[2]; [6],-0.132 ± 0.0023
same,promoter activity interaction Z-score,[2]; [7],-0.254 ± 0.061
same,promoter activity interaction Z-score,[2]; [8],-0.221 ± 0.34
same,promoter activity interaction Z-score,[2]; [9],-0.0642 ± 0.01
same,promoter activity interaction Z-score,[2]; [10],-0.194 ± 0.16
same,promoter activity interaction Z-score,[2]; [11],0.292 ± 0.13
same,promoter activity interaction Z-score,[2]; [12],0.178 ± 0.23
same,promoter activity interaction Z-score,[2]; [13],0.0617 ± 0.15
same,promoter activity interaction Z-score,[2]; [14],-0.166 ± 0.3
same,promoter activity interaction Z-score,[2]; [15],0.179 ± 0.19
same,promoter activity interaction Z-score,[2]; [16],0.028 ± 0.51
same,promoter activity interaction Z-score,[2]; [17],0.118 ± 0.11
same,promoter activity interaction Z-score,[2]; [18],-0.079 ± 0.16
same,promoter activity interaction Z-score,[2]; [19],0.578 ± 0.0079
same,promoter activity interaction Z-score,[3]; [4],0.501 ± 0.11
same,promoter activity interaction Z-score,[3]; [5],-0.126 ± 0.37
same,promoter activity interaction Z-score,[3]; [6],-0.146 ± 0.11
same,promoter activity interaction Z-score,[3]; [7],0.0169 ± 0.25
same,promoter activity interaction Z-score,[3]; [8],-0.603 ± 0.43
same,promoter activity interaction Z-score,[3]; [9],-0.0141 ± 0.44
same,promoter activity interaction Z-score,[3]; [10],-0.554 ± 0.48
same,promoter activity interaction Z-score,[3]; [11],-0.0316 ± 0.18
same,promoter activity interaction Z-score,[3]; [12],-0.329 ± 0.44
same,promoter activity interaction Z-score,[3]; [13],0.821 ± 0.84
same,promoter activity interaction Z-score,[3]; [14],-0.486 ± 0.4
same,promoter activity interaction Z-score,[3]; [15],-0.581 ± 0.16
same,promoter activity interaction Z-score,[3]; [16],-0.397 ± 0.85
same,promoter activity interaction Z-score,[3]; [17],-0.336 ± 0.37
same,promoter activity interaction Z-score,[3]; [18],-0.534 ± 0.93
same,promoter activity interaction Z-score,[3]; [19],-0.638 ± 0.074
